NALP1 yeast inh: NALP1 inflammasome inhibitors in reconstituted yeast, colorimetric, S. cerevisiae, triplicate retest; S. cerevisiae NALP1/ASC/caspase-1 growth, X-gal OD620, 72 h; inhibition, % at 10 µM; hit rate 0.61% among 280,000; AID 2071, 2009; in the data active = inhibition mostly above about 24%, no sharp cut-off; inactive = mostly below about 32%
NALP3 yeast inh: NALP3 inflammasome inhibitors in reconstituted yeast, primary screen, luminescence, uHTS; inhibition, % at 10 µM; hit rate 0.39% among 330,000; Yeast reconstituted NLRP3/ASC/caspase-1, beta-gal luminescence, 24 h; AID 2825, 2010;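 active = inhibition of 50% or more; inactive = inhibition below 50%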;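 note: plate controls were induced DMSO wells for no effect and uninduced yeast grown without galactose for full effect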
tim10-1 inh: growth inhibitors of tim10-1 mutant yeast, primary screen, luminescence, uHTS | inhibition, % at 20 µM | S. cerevisiae tim10-1 ts strain growth, BacTiter-Glo, 24 h | AID 463190, 2010 | hit rate 2.2% among 330,000;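 active = inhibition of at least 40%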;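 note: mutant grown at 25 °C; 0% = DMSO wells with yeast and 100% = wells holding no yeast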
tim23-1 inh: growth inhibitors of tim23-1 mutant yeast, primary screen, luminescence, uHTS | S. cerevisiae tim23-1 growth, BacTiter-Glo luminescence, 24 h | inhibition, % at 20 µM | hit rate 1.3% among 330,000 | AID 463212, 2010;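 active = growth inhibition of the mutant yeast at or above 50%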;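 note: temperature-sensitive mutant grown at 25 °C; plate controls were DMSO-treated mutant yeast for no effect and medium wells lacking yeast for full effect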
TIM10 inh: growth inhibitors of isogenic TIM10 control yeast, primary screen, counter-screen for tim10-1 yeast inhibitor project, luminescence, uHTS. inhibition, % at 10 µM. AID 463195, 2010. S. cerevisiae TIM10 strain growth, BacTiter-Glo luminescence, 24 h. hit rate 1.4% among 330,000;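 active = inhibition of 40% or more at the single tested concentration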;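 note: wild-type TIM10 isogenic control strain grown at permissive 25 °C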
tim10-1 confirm: growth inhibitors of tim10-1 mutant yeast, confirmation, single concentration, luminescence, S. cerevisiae; hit rate 56% among 7,400; AID 463213, 2010; S. cerevisiae tim10-1 ts strain growth, BacTiter-Glo, 24 h; inhibition, % at 20 µM; shares compounds with tim10-1 inh;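 active = inhibition of yeast growth at or above a set limit in either of two repeat tests at 20 µM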;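 note: tim10-1 mutant grown at permissive 25 °C to find synthetic lethal compounds; 0% = DMSO yeast wells and 100% = medium wells without yeast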
tim10 confirm: growth inhibitors of wild-type TIM10 yeast, confirmation, counter-screen for tim10-1 synthetic lethality project, single concentration, luminescence, S. cerevisiae; shares compounds with TIM10 inh; S. cerevisiae tim10 strain growth, BacTiter-Glo luminescence, 24 h; inhibition, % at 10 µM; hit rate 63% among 4,600; AID 463215, 2010;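 active = inhibition of yeast growth at or above a set limit in either of two replicates at 10 µM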;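 note: this counterscreen used the strain with wild-type TIM10; 0% = yeast with DMSO and 100% = medium wells lacking yeast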
tim23-1 confirm: tim23-1 mutant yeast growth inhibitors, confirmation, luminescence, single concentration; shares compounds with tim23-1 inh; S. cerevisiae tim23-1 growth, BacTiter-Glo luminescence, 24 h; inhibition, % at 20 µM; hit rate 83% among 4,400;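 active = inhibition above about 39% in either of two replicate wells at 20 µM, limit read from the data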;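 note: temperature-sensitive tim23-1 mutant grown at 25 °C; 0% = DMSO wells with yeast and 100% = medium wells without yeast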
* hit, by the source's call; x = no result given. A selection: hits, their analogues and other compounds. The true share with any hit is near 4%.

SMILES	NALP1 yeast inh	NALP3 yeast inh	tim10-1 inh	tim23-1 inh	TIM10 inh	tim10-1 confirm	tim10 confirm	tim23-1 confirm
Cc1ccc(Oc2nc3c(c(=O)n(C)c(=O)n3C)n2C)cc1C	2.6	18.2	7.8	16.9	-3.0	x	x	x
CCN1C(=O)/C(=C\c2nc3ccccc3c(=O)n2-c2ccccc2)c2ccccc21	35.2	40.3	42.2*	49.7	43.4*	33.0*	18.3	x
O=C(/C=C/c1ccccc1)/C=C/c1ccccc1	61.2	27.0	48.2*	59.2*	52.7*	48.6*	-29.2	66.7*
COC(=O)c1ccc(C)c(NC(=O)C(CCSC)NC(=O)c2cc(OC)c(OC)c(OC)c2)c1 (stereo not given)	7.2	8.6	0.9	-1.4	6.7	x	x	x
COc1cccc(-c2nn(-c3ccccc3)cc2C(=O)Nc2nccs2)c1	31.7	19.5	31.4	25.0	30.0	x	x	x
COc1ccc(N=Cc2nc(-c3ccccc3)oc2OC(C)=O)cc1	14.0	1.4	46.2*	70.0*	47.9*	47.2*	25.8	63.0*
Nc1nc(Nc2ccc(Cl)cc2)nc2ccccc12	1.3	40.2	67.3*	57.9*	68.5*	57.1*	67.4*	55.0*
COc1ccc(-c2cc(C)no2)cc1S(=O)(=O)NCCCN(C)Cc1ccccc1	3.1	10.8	5.4	2.7	1.9	x	x	x
O=C(N(Cc1ccccc1)c1ccccn1)C12CC3CC(CC(C3)C1)C2	11.0	-7.6	35.5	38.4	35.4	x	x	x
Cc1cccc2c1NC(=O)/C2=C\C(=O)c1cccs1	3.1	43.2	83.3*	81.1*	81.8*	87.4*	88.2*	76.7*
Cc1cccc(N2C(=N)SCC2=O)c1C	4.3	-1.5	16.3	11.2	-12.5	x	x	x
Cc1onc(-c2c(F)cccc2Cl)c1C(=O)NCCc1ccncc1	11.3	-3.4	-0.4	-6.5	2.6	x	x	x
OC1CCN(c2c3c(nc4cc(-c5cccc(F)c5)nn24)CCCC3)CC1	9.9	6.8	40.9*	50.5*	14.5	19.4	x	34.9
COc1ccccc1N1CCN(Cc2cc(=O)c(OCC(=O)NC(C)C)co2)CC1	5.9	-1.1	-4.7	0.9	2.2	x	x	x
Cc1cc(C)c2c(c1)/C(=C/C(=O)c1ccc(Br)s1)C(=O)N2	2.9	21.6	77.7*	73.8*	76.1*	68.8*	66.0*	70.2*
Cc1ccc(C(=O)N2CCN(S(=O)(=O)c3ccccc3)CC2)s1	x	-1.4	7.5	-0.3	-7.3	x	x	x
Cc1cc2nc3ccc(N(C)C)cc3nc2cc1N	x	13.9	45.8*	50.3*	70.4*	57.7*	72.8*	40.7*
O=C(COc1cccc2ccccc12)NCc1cccnc1	-27.9	16.2	-18.8	6.4	-3.1	x	x	x
O=C(COC(=O)C1CCN(c2ccc(C(F)(F)F)cn2)CC1)Nc1ccc(Cl)cc1	x	19.4	43.3*	55.8*	18.8	46.1*	x	59.6*
C/C(=N\NC(=O)c1ccccc1NC(=O)c1ccc(Cl)cc1)c1ccncc1	9.6	1.1	96.2*	95.0*	95.5*	97.2*	95.8*	100.4*
CN(C(=O)CSc1nncc2ccccc12)c1ccccc1	x	-1.6	16.5	33.5	6.4	x	x	x
CNC(=S)/N=C/NOCc1ccc(Cl)cc1Cl	16.1	19.5	65.8*	58.3*	50.7*	46.8*	61.7*	66.5*
COCCN(C(=O)CCl)C(C(=O)NC1CCCCC1)c1ccccc1C (stereo not given)	7.3	10.9	55.1*	50.4*	46.9*	44.1*	5.0	53.2*
Nc1ccccc1C#Cc1ccc2[nH]ccc2c1	x	25.2	43.6*	62.7*	25.4	6.7	x	52.9*
COC(=O)CCN(Cc1ccccc1)S(=O)(=O)c1ccccc1Br	x	x	15.0	42.7	-15.0	x	x	x
SMILES	NALP1 yeast inh	NALP3 yeast inh	tim10-1 inh	tim23-1 inh	TIM10 inh	tim10-1 confirm	tim10 confirm	tim23-1 confirm
O=S(=O)(Cc1ccc(Cl)cc1)c1ncc(CO)n1Cc1ccccc1	4.9	7.4	0.8	9.3	-12.0	x	x	x
COCCCn1c(=O)c2ccccc2n(Cc2ccccc2C)c1=O	6.9	-33.2	11.4	11.5	15.6	x	x	x
COc1ccccc1NC(=O)Nc1nc(CC(=O)Nc2cc(F)ccc2F)cs1	x	14.0	16.8	33.7	11.8	x	x	x
O=[N+]([O-])c1cc(-c2nc(-c3ccncc3)no2)cc([N+](=O)[O-])c1	28.1	13.2	76.1*	72.2*	68.5*	66.9*	-17.3	81.2*
O=C1C(=O)c2c(C(=O)c3ccccc3)coc2-c2ccccc21	11.1	0.8	93.0*	70.8*	73.7*	91.2*	81.0*	64.6*
COc1ccc(OC)c(-c2cc(C3CCN(C(=O)OC(C)(C)C)CC3)[nH]n2)c1	0.7	5.1	40.0	18.8	9.4	5.7	x	x
CCCc1cc(NCC2CCCO2)n2c(nc3ccccc32)c1C#N (stereo not given)	13.6	6.6	40.8*	45.4	40.9*	37.0*	24.8	x
O=C(O/N=C(\c1ccccc1)c1ccncc1)c1ccccc1F	-4.2	9.8	50.1*	50.5*	29.6	37.2*	x	61.0*
CCCCCC(=O)NC(=S)Nc1ccccc1C(=O)OC	16.1	6.8	40.0*	44.6	43.1*	23.5	34.1*	x
CCCCCCCCCCn1c2c(c(=N)c3c1CCC3)CCC2	34.2*	42.7	65.3*	83.1*	38.5	30.5	x	76.3*
C=CCN1C(=O)/C(=C/c2ccc(OC(C)=O)c(OCC)c2[N+](=O)[O-])SC1=S	8.2	x	x	x	x	x	x	x
O=C(NNC(=S)NCc1ccccc1)c1ccc(Br)o1	-20.8	17.4	4.2	13.4	7.2	x	x	x
Cc1ccc(/C(N)=N/OC(=O)CCCc2ccccc2)cc1	24.2	1.3	53.9*	69.6*	59.5*	49.2*	63.2*	66.5*
COc1cccc(-n2nc(C#N)c(Cl)cc2=O)c1	1.3	-16.0	67.8*	62.3*	55.3*	56.0*	39.4*	62.8*
COc1ccccc1C(=O)NCCC(=O)N1CCN(C(C)=O)CC1	x	6.6	12.5	5.8	4.6	x	x	x
CC(=O)c1ccc(OC(=O)C2CSC3(C)CCC(=O)N23)cc1 (stereo not given)	x	2.1	9.9	-7.4	5.6	x	x	x
